Several values for one entry are separate records, joined by “and”; a condition that tells them apart may be missing. Equal entries are not always repeated. A structure can be active in one record and inactive in another. Activity calls are given as the source filed them. The calls were made as follows: active = hit-call score of the fitted dose curve at least 0.9, where 1 is the maximum; inactive = score below 0.9.
Tests used:
[1] = APR_HepG2_NuclearSize_24hr: Apredica 24-hour HepG2 Assay for Nuclear Size (AID 2282907); conditions: high-content imaging, actives raise or lower the signal
How it was run: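 Nuclear size from Hoechst 33342-stained, formaldehyde-fixed HepG2 nuclei imaged by high-content microscopy, after 24 h dosing at ten concentrations from 0.39 to 200 uM in 0.5% DMSO; gain or loss relative to DMSO baseline.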

[2] = APR_HepG2_CellLoss_24hr: Apredica 24-hour HepG2 Assay for Cell Loss (AID 2282908); conditions: high-content imaging;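 as to AC50: fit in both directions so a hit may be cell loss or gain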
How it was run: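 Nuclei stained with Hoechst 33342 after formaldehyde fixation (3.7%) were imaged at 20x to count cells. Exposure lasted 24 hr, at ten concentrations from 0.39 to 200 uM in duplicate, with 0.5% v/v DMSO. Fit bidirectional, relative to DMSO.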

[3] = APR_HepG2_MicrotubuleCSK_24hr: Apredica 24-hour HepG2 Assay for Microtubule CSK Stabilty (AID 2282909); conditions: HepG2 microtubule cytoskeleton imaging, actives raise or lower the signal
How it was run: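 Fixed HepG2 cells were stained for alpha-tubulin and imaged after 24 hr exposure to ten concentrations spanning 0.39–200 uM in 0.5% DMSO. Signal change was fitted in both directions relative to DMSO; taxol was the positive control.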

[4] = APR_HepG2_MitoticArrest_24hr: Apredica 24-hour HepG2 Assay for Mitotic Arrest (AID 2282910); conditions: high-content imaging, actives raise or lower the signal
How it was run: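 HepG2, 24 hr dosing, 0.39–200 uM, 0.5% DMSO final. Formaldehyde-fixed, Triton-permeabilised, anti-phospho-histone H3 plus Hoechst. ArrayScan imaging at 20x; bidirectional fit vs DMSO baseline.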

[5] = APR_HepG2_MitoMembPot_24hr: Apredica 24-hour HepG2 Assay for Mitochondrial Membrane Potential (AID 2282911); conditions: imaging, actives raise or lower the signal
How it was run: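 HepG2 human liver cells were exposed 24 hr to compounds at 0.39–200 uM (final DMSO 0.5% v/v) in duplicate. MitoTracker Red CMXRos (250 nM, 30 min) was loaded before formaldehyde fixation; fluorescence was imaged by ArrayScan HCS and fitted bidirectionally versus DMSO.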

[6] = APR_HepG2_p53Act_24hr: Apredica 24-hour HepG2 Assay for p53 Activation (AID 2282913); conditions: high-content imaging, actives raise or lower the signal;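 also: p53 protein immunofluorescence averaged per cell in HepG2 with Hoechst nuclei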
How it was run: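 HepG2 cells exposed 24 hr to compounds at 0.39–200 uM (10 concentrations, duplicate), final DMSO 0.5% v/v. After formaldehyde fixation and Triton permeabilization, p53 was immunolabeled (sheep anti-p53, Cy5 secondary) with Hoechst 33342 nuclear counterstain, then imaged by high-content fluorescence microscopy.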

[7] = APR_HepG2_CellCycleArrest_72hr: Apredica 72-hour HepG2 Assay for Cell Cycle Arrest (AID 2282914); conditions: high-content imaging, actives raise or lower the signal
How it was run: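 HepG2 cells were exposed to compounds at 0.39–200 uM (0.5% v/v DMSO final, duplicates) for 72 hr, fixed in 3.7% formaldehyde, permeabilized and stained with Hoechst 33342. Nuclear DNA content was quantified by high-content imaging; gain or loss of signal was fitted bidirectionally against DMSO.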

[8] = APR_HepG2_CellLoss_72hr: Apredica 72-hour HepG2 Assay for Cell Loss (AID 2282915); conditions: high-content imaging
How it was run: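 HepG2 cells exposed 72 h to compound at 0.39–200 uM (10 concentrations, duplicate) in 0.5% DMSO. Fixed with 3.7% formaldehyde and Hoechst 33342-stained. Imaged at 20x; nuclear count gives cell number, fitted bidirectionally versus DMSO.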

[9] = APR_HepG2_MitoMembPot_72hr: Apredica 72-hour HepG2 Assay for Mitochondrial Membrane Potential (AID 2282917); conditions: imaging, actives raise or lower the signal
How it was run: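 HepG2 cells dosed 72 hr with compound at 0.39–200 uM in duplicate, 0.5% v/v DMSO final. Mitochondria stained with 250 nM MitoTracker Red CMXRos for 30 min before formaldehyde fixation, imaged by high-content fluorescence; bidirectional fit versus DMSO.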

[10] = APR_HepG2_MitoticArrest_72hr: Apredica 72-hour HepG2 Assay for Mitotic Arrest (AID 2282918); conditions: high-content imaging, actives raise or lower the signal
How it was run: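 HepG2 cells were exposed for 72 hr to compound at 0.39–200 uM (10 concentrations, duplicate) in 0.5% v/v DMSO, fixed in 3.7% formaldehyde, immunostained for phospho-histone H3 with Hoechst 33342 and imaged by high-content fluorescence; bidirectional fits versus DMSO.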

[11] = APR_HepG2_MicrotubuleCSK_72hr: Apredica 72-hour HepG2 Assay for Microtubule CSK Stabilty (AID 2282919); conditions: HepG2 microtubule cytoskeleton, high-content imaging, actives raise or lower the signal
How it was run: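 HepG2, 72 hr cmpd exposure, 0.39–200 uM (10 pts, duplicate), 0.5% DMSO. 3.7% formaldehyde fix, 0.5% Triton perm, anti-alpha-tubulin/Cy5 plus Hoechst. HCS fluorescence intensity; bidirectional fit vs DMSO baseline; taxol as positive control.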

[12] = APR_HepG2_P-H2AX_24hr: Apredica 24-hour HepG2 Assay for H2AX Phosphorylation (AID 2282920); conditions: high-content imaging, actives raise or lower the signal
How it was run: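 HepG2 human liver cells were exposed for 24 hr to compounds at 0.39–200 uM in duplicate, with 0.5% v/v DMSO final. Fixed cells were immunostained for phospho-histone H2A.x plus Hoechst 33342, imaged by HCS fluorescence, and fitted bidirectionally against DMSO.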

[13] = APR_HepG2_StressKinase_72hr: Apredica 72-hour HepG2 Assay for Stress Kinase (AID 2282921); conditions: HepG2 stress kinase (phospho-c-Jun) imaging, actives raise or lower the signal
How it was run: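 Stress kinase signal is phospho-c-Jun immunofluorescence (1:500 primary, Cy3 secondary) in fixed, permeabilized human HepG2 cells imaged at 20x. Exposure lasted 72 hr over ten concentrations from 0.39 to 200 uM, 0.5% DMSO, in duplicate. Bidirectional fit versus DMSO.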

[14] = APR_HepG2_StressKinase_24hr: Apredica 24-hour HepG2 Assay for Stress Kinase (AID 2282922); conditions: HepG2 stress kinase (phospho-c-Jun) imaging, actives raise or lower the signal
How it was run: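 Read-out: phospho-c-Jun immunofluorescence (Cy3 secondary) quantified by high-content imaging at 20x, nuclei defined by Hoechst 33342. Human HepG2 liver cells dosed 24 hr, 0.39–200 uM, DMSO 0.5% v/v; gain or loss of signal fitted relative to DMSO.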

[15] = APR_HepG2_p53Act_72hr: Apredica 72-hour HepG2 Assay for p53 Activation (AID 2282923); conditions: high-content imaging, actives raise or lower the signal;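 also: average cellular p53 protein immunofluorescence intensity in HepG2 cells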
How it was run: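 After 72 h with compound (ten points, 0.39 to 200 uM, final DMSO 0.5% v/v), fixed HepG2 cells were labelled with sheep anti-p53 and Hoechst 33342 and imaged; gain or loss versus DMSO scored.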

[16] = APR_HepG2_MitoMass_72hr: Apredica 72-hour HepG2 Assay for Mitochondrial Mass (AID 2282924); conditions: high-content imaging, actives raise or lower the signal;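 also: MitoTracker Red CMXRos stain intensity per cell imaged as mitochondrial mass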
How it was run: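 Read-out: MitoTracker Red fluorescence intensity from automated imaging (20x, six fields per well) in human HepG2 liver cells. Dosing ran 72 hr, 0.39–200 uM, 0.5% DMSO; bidirectional curve fitting versus DMSO baseline.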

[17] = APR_HepG2_NuclearSize_72hr: Apredica 72-hour HepG2 Assay for Nuclear Size (AID 2282925); conditions: high-content imaging, actives raise or lower the signal
How it was run: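 Read-out: nuclear diameter from Hoechst 33342 images (ArrayScan, 20x, six fields/well), via cell-cycle image analysis. HepG2 were dosed 0.39–200 uM for 72 hr in 0.5% DMSO. Bidirectional fit relative to DMSO.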

[18] = ATG_CRE_CIS: Attagene CIS-FACTORIAL HepG2 Assay for human cAMP Responsive Element (CRE) binding protein 3 (AID 2282926); conditions: HepG2 CRE cis-reporter, Attagene multiplexed mRNA; actives raise or lower the signal
How it was run: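 Capillary electrophoresis of 6-FAM-labelled, HpaI-digested PCR products quantified reporter transcripts. These came from HepG2 transiently transfected with cis-element reporters and exposed to test chemicals for 24 hours, with DMSO defining baseline activity.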

[19] = APR_HepG2_P-H2AX_72hr: Apredica 72-hour HepG2 Assay for H2AX Phosphorylation (AID 2282916); conditions: imaging, actives raise or lower the signal;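 also: phospho-histone H2A.x immunostain intensity per cell marking DNA damage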
How it was run: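 Phospho-histone H2A.x immunofluorescence, multiplexed with Hoechst and c-Jun, quantified by high-content imaging. Compounds applied to HepG2 for 72 h across ten concentrations (0.39–200 uM, 0.5% DMSO), in duplicate; DMSO baseline.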

Measured: AC50

CC(C)CCCCCCc1ccc(O)cc1
inactive: [1] | [6] | [9] | [13] | [14] | [17] | [18]
active: [2] 26.8 µM | [3] 65.4 µM | [4] 26.3 µM | [5] 115 µM | [7] 123 µM | [8] 28.8 µM | [10] 30.9 µM | [11] 62.1 µM | [12] 100 µM | [15] 29.7 µM | [16] 21.4 µM | [18] 17.3 µM and 16.4 µM

CCCCOC(=O)[C@@H](C)Oc1ccc(Oc2ccc(C(F)(F)F)cn2)cc1
not listed: [8] | [19]
inactive: all other assays above

C=CCOC(Cn1ccnc1)c1ccc(Cl)cc1Cl (configuration not stated)
active: [2] 55.8 µM | [10] 78.5 µM | [11] 43.1 µM | [18] 12.9 µM
not listed: [8] | [19]
inactive: all other assays above

c1ccc2[nH]c(-c3cscn3)nc2c1
not listed: [6] | [8] | [15]
inactive: all other assays above

COC(=O)CSc1cc(N=c2sc(=O)n3n2CCCC3)c(F)cc1Cl
active: [2] 103 µM
not listed: [8]
inactive: all other assays above

COC(=O)c1ccc(I)cc1S(=O)(=O)NC(=O)Nc1nc(C)nc(OC)n1
not listed: [8] | [19]
inactive: all other assays above

CCCN(CCC)C(=O)SCC
not listed: [8]
inactive: all other assays above

C#C[C@]1(O)CC[C@H]2[C@@H]3CCC4=CC(=O)CC[C@@H]4[C@H]3CC[C@@]21CC
not listed: [8] | [19]
inactive: all other assays above

COc1c(Cl)ccc(Cl)c1C(=O)O
not listed: [6] | [15] | [19]
inactive: all other assays above

CN(C)C(=O)Nc1ccc(Cl)c(Cl)c1
active: [9] 15.7 µM
not listed: [8]
inactive: all other assays above

COC(=O)c1ccc(CNS(C)(=O)=O)cc1S(=O)(=O)NC(=O)Nc1nc(OC)cc(OC)n1
not listed: [19]
inactive: all other assays above

CCCCOC(=O)C(C)Oc1ccc(Oc2ccc(C(F)(F)F)cn2)cc1 (configuration not stated)
active: [9] 34.9 µM
not listed: [8] | [19]
inactive: all other assays above

CCOC(=O)[C@H](C)Oc1ccc(Oc2nc3ccc(Cl)cc3o2)cc1
active: [5] 96.7 µM
not listed: [8] | [19]
inactive: all other assays above

CCCCC(CC)COC(=O)c1ccccc1C(=O)O (configuration not stated)
not listed: [8] | [19]
inactive: all other assays above

Source: PubChem BioAssay (EPA / NIEHS)
